Drawing on PubChem BioAssay (NCI), this text covers growth for 40 compounds.

About 83,000 compounds went through this panel and 20% of them were active in at least one assay; those are over-represented in the sample as a whole.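 48-hour exposure, single concentration, 96-well plates; percent growth endpoint where 0 means no net growth. Active: below 10.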 Unmarked numbers belong to inactive results. Activity calls are given as the source filed them.

The test system of the assay is M14 melanoma. Description: NCI-60 one-dose screen, 48 h (100 = growth as untreated, 0 = no growth, -100 = all killed). The conditions noted are these: 10 µM unless noted. The protocol:
Growth inhibition of the M14 human tumor cell line is measured as a screen for anti-cancer activity. Cells are grown in 96 well plates and exposed to the test compound for 48 hours. Compounds are tested at a single concentration, which is 10^-5 M for most compounds. The reported endpoint is percent growth (GI% or GIPRCNT), where numbers from 0 - 100% represent growth inhibition, and numbers from -100% - 0 represent cell death. For example, a value of 40 represents 60% growth inhibition. A value of 0 means no net growth occurred over the course of the experiment. A value of -40 indicates 40% of cells at the beginning of the experiment died by the end of the experiment. A value of -100 means all cells are dead at the end of the experiment.
NCI-60 Human Tumor Cell Lines Screen was performed using the standard one-dose NCI protocol, which is described in more detail at https://dtp.cancer.gov/discovery_development/nci-60/default.htm.
Compounds with GIPRCNT values below 10 were considered active. Activity score was based on GIPRCNT using the following formula: […]
Score is 0 for GIPRCNT values of 100 or above, 50 for GIPRCNT values of 0, and 100 for GIPRCNT values of -100.
With `C=C(CN1CC=CCC1)[C@@H]1CC[C@]2(CO)CC[C@]3(C)[C@H](CC[C@@H]4[C@@]5(C)CC[C@H](O)C(C)(C)[C@@H]5CC[C@]43C)[C@@H]12`, the growth was 96.1%.

As for `C#Cc1cccc(Nc2nc3ccc([N+](=O)[O-])cc3nc2Nc2cccc(C#C)c2)c1`, the growth is -82% (active).

`N#Cc1c(-c2cccc([N+](=O)[O-])c2)cc(-c2ccc(Nc3nc(Nc4ccc(F)cc4)nc(Nc4ccc(F)cc4)n3)cc2)nc1N`: the growth is 110%.

As for `CCCC(O)Cn1ncc(C(=O)OCC)c1NC(=O)NCc1cccc(F)c1` (stereo not given), the growth is 80.5%.

Turning to `CCCCCCCC/C=C\CCCCCCCCOc1ccccc1CC(=O)NCC[N+]1(C)CCCCC1`, the growth was 65.5%.

As to `Cc1[nH]c(C(=O)Nc2cccc(OC3CCNCC3)c2)c(Cl)c1Cl`, the growth is -12.4% (active).

Regarding `COc1cc2c(cc1O)[C@@]1(C)[C@H](c3ccccc3Br)OC(=O)N1CC2`, the growth is 88.3%.

Turning to `COc1ccc(C2CC(c3ccc4c(c3)OCO4)=Nc3c(N)ncnc3N2)cc1` (stereo not given), the growth is 105%.

As to `COc1ccc(/C=C/C(=O)c2ccc(NC(=O)CSc3nnc(-c4cc(-c5ccccc5)nc5ccccc45)n3-c3ccccc3)cc2)cc1`, the growth is 99%.

For the compound `CC1(C)CC2=C3C=C[C@@H]4[C@@]5(C)CC[C@H](O)C(C)(C)[C@@H]5CC[C@@]4(C)[C@]3(C)CC[C@@]2(C(=O)O)CC1=O`, the growth is 30.3%.

For `Cc1ccc(C(=O)c2ccc(CC(=O)N/N=C/c3ccc(O)cc3O)n2C)cc1`, the growth is 28.8%.

For the compound `CN(C)c1ccc(/C=C2/C=C(c3ccccc3)OC2=O)cc1`, the growth was 86.1%.

Consider `CCN1C(=S)N(CC)C2C1NC(=S)N2/N=C/C=C/c1ccccc1OC` (stereo not given), for which the growth was 10.3%.

As to `COC(=O)c1ccc2c(c1)c1c(C)c3ccncc3c(C)c1n2C`, the growth was 30.8%.

For the compound `COc1cccc(/C=C/C(=O)c2cc3c(N)c(C(=O)Nc4cccc(Cl)c4C)sc3nc2C)c1`, the growth is -28.4% (active).

As to `CSCCC(NC(=O)c1ccccc1)C(=O)N/N=C1\S/C(=C/c2ccc(Cl)cc2)C(=O)N1C` (stereo not given), the growth was 86.6%.

In the case of `Cc1ncc(C(=O)Nc2ccc(CN3CCN(C)CC3)c(C(F)(F)F)c2)cc1C#Cc1cnc(N)c2ccncc12`, the growth was -63.7% (active).

Turning to `COC(=O)C1=Nc2ccc(F)cc2/C1=C\c1sc(Nc2ccc(O)cc2)nc1O`, the growth was 49%.

Consider `N#C/C(=C\c1ccc(-c2ccc(Cl)cc2)o1)c1ccc(Cl)cc1`, for which the growth is 81.4%.

For `CN(CCC#N)c1ccc(/C=C2\NC(=O)NC2=O)cc1`, the growth is 96.4%.

As to `C#Cc1cccc(Oc2ccc(NC(=O)CCl)cc2)c1`, the growth is 24.6% [8.25 µM].

`CC1(C)CCC(S(=O)(=O)c2ccc3c(c2)/C(=N\O)c2cc(S(=O)(=O)N4CCN(c5ccc(F)cc5O)CC4)ccc2-3)CC1`: the growth was -81.9% (active).

As for `CCCCCCCCCCCCCCCCCCOc1ccccc1CC(=O)OCC[N+]1(C)CCOCC1`, the growth was 69.9%.

Consider `NS(=O)(=O)c1ccc(N/C=C/C(=O)c2cc3ccccc3oc2=O)cc1`, for which the growth is 89.5%.

For the compound `O=C(O)C1CN(c2cccc(Cl)c2)N(c2cccc(Cl)c2)C1=O` (stereo not given), the growth was 87.8%.

Take `Cc1ccc(/C=C2\CN(C(=O)C(Cl)Cl)C/C(=C\c3ccc(C)cc3)C2=O)cc1`: the growth was -65.6% (active).

Take `O=C1OCC2=C1C(c1cccc(C(F)(F)F)c1)c1cc3c(cc1N2CCO)OCO3` (stereo not given): the growth was 2.33% (active).

As to `C=C1C(=O)O[C@H]2[C@H]1CC/C(COC(=O)c1cc3cc(F)ccc3[nH]1)=C\CC[C@@]1(C)O[C@@H]21`, the growth is -75.9% (active).

As for `O=C1c2cccnc2C(=O)c2c1c(C(=O)OCCCN1CCCCC1)c1ccccn21`, the growth was -83.5% (active).

On to `C[C@@H]1O[C@@H](O[C@@H]2C[C@H](c3ccc4c(c3O)C(=O)C3=C(C4=O)[C@@]4(O)C(=O)C[C@](C)(O)C[C@@]4(O)C=C3)O[C@H](C)[C@H]2O)C[C@H](O)[C@@H]1O`, for which the growth was 98.4%.

As for `COc1cccc2c(N=NC(=O)c3ccc(S(N)(=O)=O)cc3)c(O)[nH]c12`, the growth was 102%.

On to `C=CC(C)(O)CC/C=C(\CO)C(=O)OC1C(C)OC(O[C@](C)(C=C)CC/C=C(\CO)C(=O)O[C@H]2C[C@@]3(C(=O)OC4OC(CO)C(O)C(O)C4OC4OC(C)C(OC5OC(CO)C(O)C5O)C(OC5OC(CO)C(O)C(O)C5O)C4O)C(CC2(C)C)C2=CCC4[C@@]5(C)CC[C@H](OC6OC(COC7OC(C)C(O)C(O)C7OC7OCC(O)C(O)C7O)C(O)C(O)C6NC(C)=O)C(C)(C)C5CC[C@@]4(C)[C@]2(C)C[C@H]3O)C(O)C1O` (stereo not given in full), for which the growth was -34.1% (active).

Regarding `C#CC#CC#CC#CC#CC#CC#CC#CC[C@H]1OC[C@H](COC(=O)O[C@@H](C(=O)O[C@H]2C[C@@]3(O)[C@@H](OC(=O)c4ccccc4)[C@@H]4[C@]5(OC(C)=O)CO[C@@H]5C[C@H](O)[C@@]4(C)C(=O)[C@H](OC(C)=O)C(=C2C)C3(C)C)[C@@H](NC(=O)c2ccccc2)c2ccccc2)O1`, the growth is 27.5%.

Consider `CCCCCCCCNc1cc2c3c(c1)CCCN3CCC2`, for which the growth is 30.3%.

For the compound `COc1cc(/C=C2\CN(S(=O)(=O)c3ccc(C)cc3)C/C(=C\c3cc(CN4CCCCC4)c(O)c(OC)c3)C2=O)cc(CN2CCCCC2)c1O`, the growth is -89% (active).

Take `CCC(C)Nc1ccc(NC(C)CC)cc1` (stereo not given): the growth is 98.9%.

Consider `Cc1ccc(-c2csc(NC(=O)N3CCN(c4cc5c(cc4F)c(=O)c(C(=O)O)cn5C4CC4)CC3)n2)cc1`, for which the growth is 20%.

With `Cc1c(N2CN3C[C@H](C)N4CN(c5c(C)n(C)n(-c6ccccc6)c5=O)CN5C[C@@H](C)N(C2)C3C54)c(=O)n(-c2ccccc2)n1C` (stereo not given in full), the growth is 99.8%.

Consider `S=c1[nH]c2cc(Cl)ccc2o1`, for which the growth was 94.3%.

As for `O=C(N/N=C/c1ccc(Cl)cc1Cl)c1ccc2nc(-c3ccc(Cl)cc3)[nH]c2c1`, the growth was 19.7%.
